Several values for one entry are separate records, joined by “and”; a condition that tells them apart may be missing. Equal values may be shown once. Records with an inconclusive call do not appear. A number with no mark means an inactive call. Activity calls are given as the source filed them. Unless noted, calls come from the whole dose curve; as a rule, active = well fitted curve in the direction sought with a large enough effect; inconclusive = small, poorly fitted or top-dose-only effect, or another doubt; inactive = no such curve, though single readings can be large; an effect the other way counts as inactive or inconclusive.

Assay [1] can be described thus: Primary qHTS for inhibitors of La Crosse Virus (LACV) - induced cell death in SH-SY5Y cells (AID 1508616).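 Note: top concentration of the series differs between compounds; 0% = infected DMSO wells and 100% = uninfected DMSO wells; higher means more rescue of cells from virus-induced death.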 To be noted: SH-SY5Y LACV cytopathicity rescue, ATP luminescence, 6 d; series mostly up to 4.29 µM. In a few lines:
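Protection against LACV-induced cell death is scored in SH-SY5Y cells exposed to compounds and virus (0.01 MOI) for 6 days. Data normalized to virus-infected DMSO wells and virus-free DMSO wells.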
In general terms: qHTS replaces the single test concentration by a dilution series.

Assay [2] in a line: Counterscreen qHTS for small molecule stabilizers of the endoplasmic reticulum resident proteome: GLuc-NoTag assay (AID 1508627). Note: potency is the fitted concentration of half-maximal effect. The settings on record: Gaussia luciferase NoTag secretion counterscreen, luminescence, thapsigargin 100 nM for final 4 h; series mostly up to 76.4 µM. The method, boiled down:
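SH-SY5Y cells stably expressing constitutively secreted GLuc without SERCaMP tag, exposed to compound for 19 hr, then to 100 nM thapsigargin for 4 hr at 37C. Medium luciferase was read by coelenterazine luminescence without lysis.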
Background: A counterscreen serves to expose hits that act by an unwanted route or on another target.

Assay [3] can be described thus: Confirmatory qHTS for small molecule stabilizers of the endoplasmic reticulum resident proteome: Secreted ER Calcium Modulated Protein (SERCaMP) assay (AID 1508628). Note: potency is the fitted concentration of half-maximal effect; nearly all actives have a fitted effect of over 40% in size. To be noted: SERCaMP secreted luciferase ER calcium/proteostasis reporter; series mostly up to 76.3 µM. The method, boiled down:
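SH-SY5Y cells stably expressing GLuc-SERCaMP, treated 16 h with compound (primary 1.53, 7.67, 38.3 uM; confirmation 11 concentrations, up to 76.6 uM), then 100 nM thapsigargin for 4 h. Secreted Gaussia luciferase in medium read by coelenterazine luminescence.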

The nature of assay [4]: Cell Viability qHTS for small molecule stabilizers of the endoplasmic reticulum resident proteome (AID 1508629).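 Note: human SH-SY5Y neuroblastoma cells carrying the GLuc-SERCaMP reporter; compound exposure about 46 h in total before the viability read; % is set by controls: 0 for no effect and ±100 for the full control effect.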 The settings on record: cell viability counter-screen, 100 nM thapsigargin for final 4 h.
The nature of assay [5]: Primary qHTS for small molecule stabilizers of the endoplasmic reticulum resident proteome: Secreted ER Calcium Modulated Protein (SERCaMP) assay (AID 1508630). Note: % is set by controls: 0 for no effect and ±100 for the full control effect. The settings on record: SH-SY5Y GLuc-SERCaMP (Gaussia luciferase released on ER calcium loss) secretion, thapsigargin, luminescence; series mostly up to 38.4 µM. In a few lines:
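GLuc-SERCaMP-expressing SH-SY5Y cells, pretreated 16 h with compound, are challenged with thapsigargin to empty ER calcium stores; after 4 h, coelenterazine is added directly to the medium and luminescence is imaged.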

Assay [6] deals with Cytochrome P450 2D6 (Homo sapiens) (UniProt P10635). Kind of assay: Cytochrome P450 family 2 subfamily D member 6 (CYP2D6) small molecule antagonists: luciferase biochemical (cell-free) qHTS assay (AID 1645840; active = well fitted curve in the direction sought with a large enough effect in the repeat runs; an effect the other way counts as inactive or inconclusive; note: nearly all actives have a fitted effect of over 55% in size; note: potency is the fitted concentration of half-maximal effect). To be noted: P450-Glo CYP2D6 enzyme, luciferin luminescence, 1 h; series mostly up to 57.4 µM. In a few lines: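 P450-Glo luminescent screen: recombinant CYP2D6 enzyme–proluciferin substrate mix preincubated with compound 10 min at room temperature, then NADPH regeneration added for 1 h at room temperature. Detection reagent added for 20 min; luciferin light read as relative luminescence units.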

Assay [7] addresses Calcium and integrin-binding protein 1 (Homo sapiens) (UniProt Q99828). The assay can be described thus: Validation qHTS for Identification of Calcium Integrin Binding protein 1 (CIB1) Competitor (AID 1508618). Note: % is set by controls: 0 for no effect and ±100 for the full control effect. The settings on record: CIB1-GST / FITC-alphaIIb peptide fluorescence polarization; series mostly up to 114 µM. The method, boiled down: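 CIB1-GST (1 uM final) in 5 mM HEPES pH 7.4, 125 mM NaCl, 5 mM CaCl2, 0.01% Tween20 was preincubated 15 min at room temperature with compound (up to 114 uM), then FITC-alphaIIb peptide (100 nM) added for 15 min; fluorescence polarization read.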

The target is the same in assay [8]. The assay can be described thus: Primary qHTS for Identification of Calcium Integrin Binding Protein 1 (CIB1) Competitor (AID 1508620).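 Note: GST tagged CIB1 binding a fluorescein labelled alphaIIb integrin peptide tracer; top concentration of the series differs between compounds; % is set by controls: 0 for no effect and ±100 for the full control effect.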 To be noted: CIB1-GST / FITC-alphaIIb peptide fluorescence polarization; series mostly up to 57.7 µM. In a few lines:
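Fluorescence polarization competition: GST-tagged CIB1 (1 uM final) preincubated with compound 15 min at room temperature, then FITC-labelled alphaIIb peptide (100 nM final) added. After 15 min at room temperature, polarization read at Ex 480/Em 540.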

The nature of assay [9]: A High-Content qHTS Against Drug Library for the Identification of Small Molecules that Inhibit DYT1 Early Onset Primary Dystonia-Associated Cell Pathology (AID 1645839; calls by dose curve). To be noted: HEK293 Flp-In EGFP-delE TorsinA, punctate imaging, 48 h; series mostly up to 46.1 µM. The method, boiled down: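 Flp-In T-REx 293 cells with tetracycline-inducible EGFP-delE hTOR1A (WT EGFP-hTOR1A as reference), 800 cells/well; compound added with tetracycline, 48 h at 37 C. Fixed, permeabilized cells imaged; %pathology (punctate TorsinA) primary, cell count counterscreen.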

Sequence of Cytochrome P450 2D6 (Homo sapiens) (P10635 whole entry, looked up): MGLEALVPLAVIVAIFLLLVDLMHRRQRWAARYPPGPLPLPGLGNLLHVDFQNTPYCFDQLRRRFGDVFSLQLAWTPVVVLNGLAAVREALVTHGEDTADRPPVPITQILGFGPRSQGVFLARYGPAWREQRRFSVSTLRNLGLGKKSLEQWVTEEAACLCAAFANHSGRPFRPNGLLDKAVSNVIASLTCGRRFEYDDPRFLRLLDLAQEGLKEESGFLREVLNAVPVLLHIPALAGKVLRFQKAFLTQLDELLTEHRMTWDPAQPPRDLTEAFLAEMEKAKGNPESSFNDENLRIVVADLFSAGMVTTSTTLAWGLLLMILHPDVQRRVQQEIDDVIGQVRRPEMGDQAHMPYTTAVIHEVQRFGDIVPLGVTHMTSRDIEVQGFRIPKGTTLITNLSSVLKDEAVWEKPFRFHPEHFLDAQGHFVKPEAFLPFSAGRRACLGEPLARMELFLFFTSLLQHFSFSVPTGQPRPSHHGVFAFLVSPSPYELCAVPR
Sequence of Calcium and integrin-binding protein 1 (Homo sapiens) (Q99828 whole entry, looked up): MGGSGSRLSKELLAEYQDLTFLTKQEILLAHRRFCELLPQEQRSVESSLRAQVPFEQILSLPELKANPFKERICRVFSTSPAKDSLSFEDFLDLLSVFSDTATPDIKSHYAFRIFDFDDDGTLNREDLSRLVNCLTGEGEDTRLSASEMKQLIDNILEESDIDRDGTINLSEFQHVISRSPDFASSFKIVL

For the molecule `C[C@@H]1CC(=O)NN=C1c1ccc(NN=C(C#N)C#N)cc1`, the Potency entry in assay [1], in assay [5] and in assay [6] was “inactive” each time. For the same molecule, the Potency in [2] was 14.1 µM (active) and 28.2 µM (active); in assay [3], 15.8 µM (active). The max response in [4] is -18.7%.

For `N[C@@H](Cc1c[nH]c2ccc(O)cc12)C(=O)O`, the Potency result in [1], in assay [7] and in assay [5] was “inactive” each time. For the same molecule, the Potency in assay [6] was 19.5 µM (active).

For the molecule `OCCN1CCN(CCCN2c3ccccc3Sc3ccc(C(F)(F)F)cc32)CC1`, the Potency entry in assay [1], in [8] and in [5] was “inactive” in each case.

In the case of `CN(C)C(=O)C(CCN1CCC(O)(c2ccc(Cl)cc2)CC1)(c1ccccc1)c1ccccc1`, the Potency result in [7] and in assay [8] was “inactive” in each case.

With `CC(C)(C)C(=O)Oc1ccc(S(=O)(=O)Nc2ccccc2C(=O)NCC(=O)O)cc1`, the Potency entry in assay [1], in [7], in assay [5] and in assay [6] was “inactive” each time.

As to `Cc1cnc(C(=O)NCCc2ccc(S(=O)(=O)NC(=O)NC3CCCCC3)cc2)cn1`, the Potency result in assay [1] and in assay [9] was “inactive” throughout.

The record behind these values is PubChem BioAssay (NCATS).
